Screening results deposited in PubChem BioAssay by National Center for Advancing Translational Sciences (NCATS).
L3MBTL1 block – L3MBTL1 (human) inhibition; Q9Y468; AlphaScreen L3MBTL1–H3K9me1 peptide binding; Potency, µM (doses to about 57.1 µM), without a hit: at the highest dose activity, negative = inhibition, hits mostly inhibitors; hit rate 0.66% among 230,000; note: % is set by controls: 0 for no effect and ±100 for the full control effect; nearly all actives have a fitted effect of over 60% in size
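L3MBTL1 (50 nM) pre-complexed 30 min with biotinylated H3(1-15)K9me1 peptide (75 nM), then compounds added for 30 min at room temperature; AlphaScreen streptavidin donor/nickel chelate acceptor beads (10 ug/mL final) read after 30 min dark incubation.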
G9a inh – blocks human histone lysine methyltransferase G9a. Q96KQ7. G9a H3K9 monomethylation, AlphaScreen, 2 h. Potency, µM (highest dose often 102 µM), without a hit: at the top dose activity, negative = inhibition, hits mostly inhibitors. hit rate 8.8% among 350,000. AID 504332; note: % is set by controls: 0 for no effect and ±100 for the full control effect; nearly all actives have a fitted effect of over 75% in size
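Step 1: enzyme (final 20 nM) with compound, 15 min RT. Step 2: substrate peptide 500 nM and SAM 20 uM, 2 h RT. Step 3: anti-H3K9me1 antibody and AlphaScreen beads, 10 min, then plate read.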
BAZ2B inh – BAZ2B (human) inhibition; AlphaScreen BAZ2B-H3K14Ac peptide displacement; Q9UIF8; Potency, µM (titrated, usually from 114 µM), for the others: at the top dose activity change, negative = inhibition, usual class: inhibitors; hit rate 4.4% among 360,000; note: % is set by controls: 0 for no effect and ±100 for the full control effect; nearly all actives have a fitted effect of over 60% in size
Target sequence (Q9UIF8 whole entry, looked up): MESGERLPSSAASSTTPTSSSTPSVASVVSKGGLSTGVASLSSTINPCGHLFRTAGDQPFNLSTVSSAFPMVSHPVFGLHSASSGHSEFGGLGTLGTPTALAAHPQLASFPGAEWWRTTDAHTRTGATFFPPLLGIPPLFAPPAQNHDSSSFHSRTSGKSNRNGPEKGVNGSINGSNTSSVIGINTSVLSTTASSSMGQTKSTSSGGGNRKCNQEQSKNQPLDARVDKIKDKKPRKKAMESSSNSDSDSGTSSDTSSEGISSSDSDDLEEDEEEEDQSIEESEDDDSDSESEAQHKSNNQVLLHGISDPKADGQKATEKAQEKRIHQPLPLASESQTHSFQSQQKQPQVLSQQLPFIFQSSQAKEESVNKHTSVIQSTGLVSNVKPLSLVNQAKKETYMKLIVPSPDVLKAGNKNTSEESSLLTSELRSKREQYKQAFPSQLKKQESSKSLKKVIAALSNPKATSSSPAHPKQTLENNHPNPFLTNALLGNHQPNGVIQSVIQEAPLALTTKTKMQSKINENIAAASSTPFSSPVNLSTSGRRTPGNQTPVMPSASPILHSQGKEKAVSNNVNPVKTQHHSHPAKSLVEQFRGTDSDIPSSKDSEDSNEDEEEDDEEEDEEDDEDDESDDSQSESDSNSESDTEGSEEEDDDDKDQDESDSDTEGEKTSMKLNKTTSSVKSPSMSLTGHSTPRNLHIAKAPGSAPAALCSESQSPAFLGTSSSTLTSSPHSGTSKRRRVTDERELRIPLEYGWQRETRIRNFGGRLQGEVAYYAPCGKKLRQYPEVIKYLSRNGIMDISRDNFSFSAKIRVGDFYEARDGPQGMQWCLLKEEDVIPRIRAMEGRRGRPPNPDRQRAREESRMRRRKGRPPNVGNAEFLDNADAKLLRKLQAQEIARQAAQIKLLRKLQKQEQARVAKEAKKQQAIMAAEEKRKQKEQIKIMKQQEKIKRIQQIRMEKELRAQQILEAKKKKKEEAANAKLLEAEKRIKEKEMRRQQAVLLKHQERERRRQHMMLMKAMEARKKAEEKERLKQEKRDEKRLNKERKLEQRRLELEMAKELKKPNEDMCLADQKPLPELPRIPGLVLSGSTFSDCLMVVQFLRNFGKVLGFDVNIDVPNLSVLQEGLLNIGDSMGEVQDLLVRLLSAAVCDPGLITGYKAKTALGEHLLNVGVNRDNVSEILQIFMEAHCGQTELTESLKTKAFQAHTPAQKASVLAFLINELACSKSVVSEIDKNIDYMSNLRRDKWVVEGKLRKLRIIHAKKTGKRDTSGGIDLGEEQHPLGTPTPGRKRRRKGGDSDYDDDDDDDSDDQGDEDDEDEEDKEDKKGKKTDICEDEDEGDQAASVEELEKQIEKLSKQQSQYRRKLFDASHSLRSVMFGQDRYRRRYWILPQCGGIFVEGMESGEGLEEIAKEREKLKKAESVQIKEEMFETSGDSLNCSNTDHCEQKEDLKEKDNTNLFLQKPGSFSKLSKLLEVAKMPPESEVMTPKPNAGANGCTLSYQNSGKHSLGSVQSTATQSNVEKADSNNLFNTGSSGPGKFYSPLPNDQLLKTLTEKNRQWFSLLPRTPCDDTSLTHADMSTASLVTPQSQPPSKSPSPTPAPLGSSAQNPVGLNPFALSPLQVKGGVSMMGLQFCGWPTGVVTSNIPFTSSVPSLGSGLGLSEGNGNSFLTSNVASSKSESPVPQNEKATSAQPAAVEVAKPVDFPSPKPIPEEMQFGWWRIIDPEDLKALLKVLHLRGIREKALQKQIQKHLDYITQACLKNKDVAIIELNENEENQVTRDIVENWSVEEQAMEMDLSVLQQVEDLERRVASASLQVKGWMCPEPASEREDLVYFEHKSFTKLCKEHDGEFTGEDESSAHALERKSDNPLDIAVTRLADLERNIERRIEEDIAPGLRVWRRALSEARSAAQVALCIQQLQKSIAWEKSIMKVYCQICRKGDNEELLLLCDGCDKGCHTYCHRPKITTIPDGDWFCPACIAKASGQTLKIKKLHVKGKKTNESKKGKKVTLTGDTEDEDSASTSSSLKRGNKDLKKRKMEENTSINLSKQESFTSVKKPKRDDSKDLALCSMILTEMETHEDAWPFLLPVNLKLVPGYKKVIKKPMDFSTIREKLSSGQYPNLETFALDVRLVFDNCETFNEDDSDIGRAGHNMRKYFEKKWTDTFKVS
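AlphaScreen luminescence quantifies BAZ2B engagement of H3K14Ac peptide; the protein and biotinylated peptide are both at 50 nM final, buffer PBS pH 7.4 with 0.01% Tween-20, all steps at room temperature.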
HP1b chromo inh – blocks HP1-beta chromodomain binding to methylated histone tails | P83916 | AlphaScreen HP1-beta / biotin-H3K9me3 peptide binding | Potency, µM (top dose mostly 114 µM), inactives show at the highest dose activity change, negative = inhibition, most hits filed as inhibitors | hit rate 0.56% among 390,000 | AID 540317; note: nearly all actives have a fitted effect of over 70% in size
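HP1-beta protein (50 nM final) preincubated 30 min at room temperature with biotinylated H3(1-18)K9me3 peptide (50 nM) in PBS pH 7.4, 0.01% Tween-20, then compound added for 30 min. AlphaScreen streptavidin donor/nickel chelate acceptor beads (10 ug/mL final), 30 min dark, luminescence read.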
JMJD2A Tudor – inhibitors of human JMJD2A Tudor domain. AlphaScreen JMJD2A-Tudor / H3K4me3 peptide binding. AID 504339. O75164. hit rate 4.4% among 390,000. Potency, µM (top dose mostly 114 µM), inactives show at the top dose activity change, negative = inhibition, hits mostly inhibitors; note: % is set by controls: 0 for no effect and ±100 for the full control effect; nearly all actives have a fitted effect of over 50% in size
Numbers without * were called inactive; ? = inconclusive; nt = no result shown; [ ] = another dose, or the depositor's remark. Most compounds without a hit are left out; they make up all but 11% or so of the library. Calls come from the whole dose curve; as a rule, active = well fitted inhibition curve with a large enough effect; inconclusive = small, poorly fitted or top-dose-only effect; inactive = no such curve, though single readings can be large or run the other way. Potency is the fitted concentration of half-maximal effect.

SMILES	L3MBTL1 block	G9a inh	BAZ2B inh	HP1b chromo inh	JMJD2A Tudor
O=C(COC(=O)c1ccc([N+](=O)[O-])s1)Nc1ccc(Cl)cn1	?	-23.9%[59 µM]	-38.8%	9.9%	-26.9%
O=C1OCCN/C1=C\C(=O)c1ccc(Cl)cc1	-2.0%	56.2µM*	-25.4%	-9.7%	?
CCN(CC)CCCn1c(=S)[nH]c2ccccc2c1=O	-7.0%	?	-29.8%	28.9%	56.2µM*
COc1cccc(-n2c(SCC(=O)O)nnc2-c2cccnc2)c1	-4.0%	56.2µM*	1.1%	31.4%	-18.2%
CCOC(=O)c1sc(=S)n(C)c1C	nt	13.1%	-9.5%	68.1%	-4.6%[57.1 µM]
O=C(Nc1ccccc1N1CCCCC1)C1CCN(C(=O)c2ccc(Cl)cc2)CC1	-7.2%	?	-0.7%	16.0%	-17.8%
Cc1ccc(C(=O)c2c3ccc(C(F)(F)F)cc3[n+]([O-])n2CCC(N)=O)cc1	-2.2%	nt	-4.1%	15.0%	-30.5%
CCCCCCCCSc1nnc2[nH]c(=O)cc(N)n12	nt	-8.7%	-19.4%	-17.3%	11.2µM*
O=C(CSc1nc2ccccc2[nH]1)N/N=C/c1ccncc1	2.9%	3.3%	-2.3%	-14.3%	-16.2%
COc1ccc(S(=O)(=O)N2CCC(C(=O)NC(C)c3ccccc3)CC2)cc1 (centres undefined)	nt	5.4%[59 µM]	0.8%	39.5%	-1.4%
NS(=O)(=O)c1ccc(NC(=O)CSc2nnc(Cc3cccs3)n2-c2ccccc2)cc1	-13.6%	92.8%[59 µM]	67.2%	24.6%	-17.5%
O=C(Nc1nnc(-c2ccc(Br)cc2)o1)C1=COCCO1	-13.5%	-2.7%	?	43.7%	-8.3%
CCCN(CCO)C1CCN(CCc2ccccc2)CC1	nt	50.1µM*	-27.9%	21.5%	-1.3%
C#CCOCCOCCOCCNc1nc(N2CCN(C(=O)CCCCCCCCCCNC(=O)[C@@H](CCSC)n3cc(CCO)nn3)CC2)nc(N2CCN(C(=O)CCCCCCCCCCNC(=O)[C@H]([C@@H](C)CC)n3cc(CCCCCN)nn3)CC2)n1	-0.4%	19.5%[2.33 µM]	?	?	56.2µM*
COc1ccccc1OCC(=O)N1CCN(S(=O)(=O)c2ccc(Cl)cc2)CC1	-1.9%	44.7µM*	8.8%	24.8%	3.4%
Cc1ccc(-c2csc(N(CCO)CCCn3c(C(F)(F)F)nc4ccccc43)n2)cc1	-20.1%	44.7µM*	?	5.0%	-34.0%
Fc1ccc(Br)cc1C1C=C(c2ccc(Br)cc2)Nc2nnnn21 (centres undefined)	nt	11.2µM*	4.2%	71.7%	4.5%
O=C(c1cccc(S(=O)(=O)N2CCOCC2)c1)N(Cc1nnc(-c2ccccc2Cl)o1)C1CC1	-1.5%	50.1µM*	-4.0%	-2.6%	-19.4%
COc1cc(NS(=O)(=O)c2ccc3c(c2)CC(=O)N3)cc(OC)c1OC	nt	0.355µM*	nt	13.9%	-23.0%
CCc1ccc(OCCOCC(O)CNC(C)(C)C)cc1 (centres undefined)	11.8%	4.3%	7.0%	?	-24.8%[57.1 µM]
Cc1ccc(S(=O)(=O)NNC(=O)c2sc(=S)n(C)c2C)cc1	-1.9%	?	-33.2%	29.0%	3.55µM*
CNc1ccnc(-c2cccc(NS(C)(=O)=O)c2)n1	nt	1.7%[0.501 µM]	nt	nt	nt
NC(=O)c1nsc(C(=O)N(c2ccc3c(c2)OCCO3)C(C(=O)NCC2CCCO2)c2ccc(F)cc2)c1N (centres undefined)	nt	-0.9%	-24.0%	52.0%	-7.0%
CC(C)Oc1ccccc1-c1nc(SCC(=O)c2ccc(F)cc2)n[nH]1	nt	1.8%[59 µM]	-2.4%	50.7%	-6.7%
O=C(/C(=C/O)N=Nc1ccccc1Cl)c1ccccc1	?	39.8µM*	12.6µM*	31.6µM*	-26.3%[11.4 µM]
N#C/C(=C\c1ccc(-c2ccc([N+](=O)[O-])cc2Br)o1)C(=O)N1CCN(c2ccccc2)CC1	-15.7%	3.98µM*	?	-15.6%	?
CCN1CCN(S(=O)(=O)c2ccc(Cl)c(C(=O)Nc3ccccc3N3CCCC3)c2)CC1	-1.1%	24.2%[0.501 µM]	?	-17.6%	?
COc1ccc(Br)cc1CNC(=O)c1ccc2c(c1)nc1n2CCCCC1	nt	3.6%[59 µM]	-1.9%	22.9%[57 µM]	-17.2%
COc1ccccc1-c1nc(=S)c(C(C)=O)c(C)[nH]1	?	nt	-9.9%	33.4%	-22.4%
COc1ccc(C(NC(=O)/C=C/c2ccco2)c2ccc(OC)cc2)cc1	-11.0%	8.91µM*	50.1µM*	?	?
